CR mimetic SO – reduction of superoxide in aged yeast, primary screen, HTS; S. cerevisiae aged cells, superoxide DHE fluorescence; active compounds read low; superoxide response (% of plate mean), % at 10 µM; 330,000 compounds, 0.18% hits; AID 2690, 2010;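 active = superoxide response under a set limit, about three screen SD below normal, cut at about 65% in these data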;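 note: yeast aged for seven days with compound at 30 °C before DHE staining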
GRIN3A LBD mod – binders of NR3A ligand-binding domain, primary screen, biophysical, differential scanning fluorimetry, uHTS | NR3A LBD differential scanning fluorimetry, Tm shift; 0% = protein alone, 100% = glycine-bound protein | Tm shift relative to glycine control, % at 25 µM | 340,000 compounds, 2.5% hits;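 active = melting temperature shift of at least 10% of the positive control shift, at one fixed dose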
UBC13 polyUb – UBC13 polyubiquitin chain formation inhibitors, primary screen, biochemical, TR-FRET, uHTS; Ubiquitin-conjugating enzyme E2 N (Homo sapiens), P61088; inhibition, % at 20 µM; 330,000 compounds, 0.47% hits; in the data active = inhibition above about 45%, passing the limit was not always enough; inconclusive = no clear call, values can overlap the other calls
Target sequence (P61088 whole entry, looked up): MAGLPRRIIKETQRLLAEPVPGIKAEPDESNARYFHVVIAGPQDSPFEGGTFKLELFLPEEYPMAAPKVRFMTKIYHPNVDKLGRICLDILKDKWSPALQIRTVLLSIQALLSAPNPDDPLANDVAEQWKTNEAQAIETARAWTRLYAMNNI
NALP1 inh – NALP1 inflammasome inhibitors in reconstituted yeast, colorimetric, S. cerevisiae, triplicate retest. inhibition, % at 10 µM. 280,000 compounds, 0.61% hits. S. cerevisiae NALP1/ASC/caspase-1 growth, X-gal OD620, 72 h; in the data active = inhibition mostly above about 24%, no sharp cut-off; inactive = mostly below about 32%
dFosB act-1 – activators of delta FosB homodimer, primary screen, biochemical, fluorescence polarization, TAMRA-CDK5 oligo, single point | Protein FosB (Mus musculus), P13346 | purified delta FosB; percent of positive-control signal above neutral wells | activation, % at 25 µM | 340,000 compounds, 0.99% hits | AID 493131, 2011;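 active = mean activation above about 17%, with every replicate also reaching it, limit read from the data, passing the limit was not always enough; inconclusive = only one of the two conditions met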
Target sequence (P13346 whole entry, looked up): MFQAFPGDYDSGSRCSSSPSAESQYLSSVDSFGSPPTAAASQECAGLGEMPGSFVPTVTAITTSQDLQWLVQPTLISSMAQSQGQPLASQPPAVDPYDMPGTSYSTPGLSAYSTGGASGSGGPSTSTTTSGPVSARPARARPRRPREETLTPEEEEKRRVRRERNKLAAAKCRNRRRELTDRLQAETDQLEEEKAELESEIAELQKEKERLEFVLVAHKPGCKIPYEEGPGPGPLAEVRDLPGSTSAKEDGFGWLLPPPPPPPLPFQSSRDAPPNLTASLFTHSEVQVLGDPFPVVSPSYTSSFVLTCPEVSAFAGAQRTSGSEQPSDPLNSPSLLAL
Casp3 UBC13 ctr – CASP3 inhibitor validation, counterassay for project on UBE2N polyubiquitination blockers, biochemical, one dose. shares compounds with UBC13 polyUb. Recombinant caspase-3, Caspase-Glo 3/7 luminescence, 60 min. inhibition, % at 20 µM. 1,400 compounds, 4% hits. AID 488856, 2010;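 active = mean inhibition across replicates above about 26%, limit read from the data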
UBC13 conf – UBC13 polyubiquitination inhibitors, single-point retest, confirmation, biochemical, TR-FRET, single concentration. shares compounds with UBC13 polyUb. inhibition, % at 10 µM. 1,400 compounds, 68% hits. AID 488859, 2010; in the data active = inhibition above about 45%; inconclusive = no clear call, values can overlap the other calls
dFosB act-2 – activators of mouse delta FosB DNA binding, confirmation, biochemical, fluorescence polarization, TAMRA-CDK5 oligo, cherry-picked samples. shares compounds with dFosB act-1. purified delta FosB; normalised: neutral wells 0, positive control 100. activation, % at 24.9 µM. 2,400 tested, under 10 active;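 active = highest replicate activation at or above 34% and every replicate reaching that threshold; inconclusive = meets only one of the two criteria; inactive = meets neither criterion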;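 note: higher polarization means more probe DNA bound by delta FosB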
Numbers stand for hits; – = inactive; ? = inconclusive; · = not tested or not shown. Only some compounds are listed: those with a hit (about 4.3% of all), similar ones and a draw of the others.

SMILES	CR mimetic SO	GRIN3A LBD mod	UBC13 polyUb	NALP1 inh	dFosB act-1	Casp3 UBC13 ctr	UBC13 conf	dFosB act-2
C[C@H](CO)N1C[C@H](C)[C@@H](CN(C)S(=O)(=O)c2ccccc2)Oc2ccc(NC(=O)NC3CCCCC3)cc2C1=O	–	–	–	·	–	·	·	·
COc1ccc(CNC(=O)C2CCN(S(=O)(=O)c3ccc4c(c3)CC(C)N4C(C)=O)CC2)cc1 (configuration not stated)	–	–	–	–	–	·	·	·
CCOC(=O)c1c(NC(=O)COc2ccccc2C#N)sc2c1CC(C)(C)NC2(C)C	–	–	76	–	–	–	105	·
CCN(CC)CCNc1ncnc2c1sc1nc(N3CCOCC3)c3c(c12)CCCC3	–	–	69.4	–	31.0	–	84.3	–
CCC(C)[C@H]1CN=C(N)N1CC1CCCCC1 (some centres not stated)	–	–	–	·	·	·	·	·
COc1ccc(-c2oc3ncnc(N)c3c2-c2ccccc2)cc1	–	–	81	–	–	–	81	·
COc1cc(-c2cc(=O)c3c(O)c(OC)c(OC)cc3o2)cc(OC)c1O	–	–	49	–	–	–	–	·
O=C(CSc1nc(C2CC2)nc2ccccc12)Nc1ccccc1	–	–	–	–	35.8	·	·	–
CC(OC(=O)Nc1ccccc1)C(=O)OC1CCCCC1 (configuration not stated)	·	–	·	·	–	·	·	·
C#CCOCCOCCOCCNc1nc(N2CCN(C(=O)[C@H](CCCCN)n3cc(CN)nn3)CC2)nc(N2CCN(C(=O)[C@H](CCC(=O)O)n3cc([C@@H](N)CCCCN)nn3)CC2)n1	–	–	105.1	·	–	–	113.7	·
COc1ccc(Cn2c(SCc3ccccc3C)nc3cc(OC)c(OC)cc3c2=N)cc1	–	·	–	–	45.3	·	·	–
CC(C)C[C@H]1CNC(=S)N1CC1CCCN1C[C@H](Cc1ccccc1)N1C[C@H](Cc2ccc(O)cc2)N(CC2CCCCCC2)C1=S (some centres not stated)	·	29	·	·	57	·	·	–
O=C1NC[C@H](Cc2ccccc2)N(C[C@H]2CCCN2C[C@H](Cc2ccccc2)N2C[C@H](Cc3ccccc3)N(CC3CCCCCC3)C(=O)C2=O)C1=O	·	–	·	·	–	·	·	·
CC(CCc1ccccc1)NC(=O)COc1cc(F)ccc1[N+](=O)[O-] (configuration not stated)	–	–	–	–	–	·	·	·
C[C@H](CO)N1C[C@H](C)[C@@H](CN(C)C(=O)Nc2ccccc2)Oc2ccc(NC(=O)Nc3ccc4c(c3)OCO4)cc2C1=O	–	–	–	·	–	·	·	·
CC(C)[C@@H]1CN=C(N)N1C[C@@H]1CCCN1C[C@H](C)N1C[C@@H](Cc2ccccc2)N(CCc2ccc(Cl)c(Cl)c2)C1=N	–	–	69.5	·	20.0	–	46.3	–
CSc1ccc(/C=C/C(=O)N2CCN(c3ccccn3)CC2)cc1	–	–	–	–	–	·	·	·
COc1cccc2sc(N(CCCN(C)C)C(=O)c3ccc(S(=O)(=O)N4CCc5ccccc5C4)cc3)nc12	–	–	63.9	–	30.1	–	99.3	–
Cc1ccc(NC(=S)N2CCC(NC(=O)c3ccco3)CC2)cc1C	–	–	–	–	–	·	·	·
CCOc1cccc2sc(N(CCCN(C)C)C(=O)c3ccc(S(=O)(=O)N(C)Cc4ccccc4)cc3)nc12	–	–	76.1	–	24.1	–	110.6	–
CC(C)c1ccc(NC(=O)c2cccc(Br)c2)cc1	–	–	–	–	–	·	·	·
O=C(O)C1=CC[C@@H](c2ccc(Cl)cc2)N(S(=O)(=O)c2ccc(Cl)cc2)[C@H]1c1cccc(Cl)c1	–	–	–	·	–	·	·	·
COc1cc(C2C(C#N)=C(N)Oc3cc(C)n(CCc4ccccc4)c(=O)c32)cc2c1OCO2 (configuration not stated)	–	–	–	–	68	·	·	–
COc1cccc(-c2sc3ccccc3c2-c2ccc(OCCN3CCCCC3)cc2)c1	–	–	68.9	·	34.5	–	61.5	–
CCOC(=O)N1CCN(C(=O)Nc2ccc3nc(C)sc3c2)CC1	–	–	–	–	–	·	·	·
SMILES	CR mimetic SO	GRIN3A LBD mod	UBC13 polyUb	NALP1 inh	dFosB act-1	Casp3 UBC13 ctr	UBC13 conf	dFosB act-2
Cc1cccn2c(=O)c3cc(C(=O)NCc4ccco4)c(=N)n(CCc4ccccc4)c3nc12	–	–	–	·	20	·	·	–
C[C@H]1CN=C(Nc2ccccc2)N1CCC1CCCC1	–	–	–	–	–	·	·	·
Cc1c(N(C)C(=O)c2ccc3c(c2)OCO3)c(=O)n(-c2ccccc2)n1C	–	–	–	–	–	·	·	·
CCC(C)NC(=O)CNC(=S)N(Cc1ccccc1F)C1CCCCC1 (configuration not stated)	–	–	–	–	–	·	·	·
O=C(COC(=O)c1cn(-c2ccccc2)nc1-c1ccccc1)Nc1ncc(Cl)cc1Cl	–	–	–	·	–	·	·	·
CC(C(=O)Nc1ccccc1Br)N1c2cccc3cccc(c23)S1(=O)=O (configuration not stated)	–	–	–	–	–	·	·	·
COCCNC(=S)N(CCc1c(C)[nH]c2ccc(Cl)cc12)Cc1cccnc1	–	–	–	–	–	·	·	·
Cc1ccc(CNC(=O)COC(=O)c2cc(=O)[nH]c3ccccc23)cc1	–	–	–	·	55	·	·	–
CC(C)Cn1c(N)c(C(=O)COC(=O)c2cnc(Cl)c(Cl)c2)c(=O)n(C)c1=O	–	–	–	–	–	·	·	·
CCc1ccc(OCC(=O)NNC(=O)Cc2c(F)cccc2Cl)cc1	–	–	–	·	29	·	·	–
C#CCOCCOCCOCCNc1nc(N2CCN(C(=O)[C@H](CCCCN)n3cc([C@@H](N)CC(C)C)nn3)CC2)nc(N2CCN(C(=O)[C@H](CCCCN)n3cc([C@@H](N)CC(C)C)nn3)CC2)n1	–	–	77.2	–	18.8	–	84.1	?
NC1=NC[C@@H](Cc2ccc(O)cc2)N1CCc1cc(C(F)(F)F)cc(C(F)(F)F)c1	–	–	64.0	·	21.6	–	–	–
Cc1ccc(SCC(=O)OCC(=O)NC2(C#N)CCCCC2)cc1	–	–	–	–	–	·	·	·
CC[C@H](C)[C@@H]1NC(=O)c2cc([N+](=O)[O-])cc(F)c2NCCCC[C@@H](C(N)=O)NC(=O)[C@H](CCCCN)NC1=O	–	–	77.9	–	20.7	–	61.9	–
Cc1cc(N2CCN(C)CC2)nc2ccc(NC(=S)N3CCN(c4cccc(Cl)c4)CC3)cc12	–	–	60.7	–	51.1	–	54.3	–
CC1CCCC(NC(=O)c2ccc(F)c(S(=O)(=O)N3CCOCC3)c2)C1C (configuration not stated)	–	–	–	·	–	·	·	·

Screening results: PubChem, several laboratories
